# Results published in PubChem BioAssay (Tox21).
# Records with an inconclusive call do not appear. A call without a number means that no potency is given here. Values without a mark were called inactive. The source made the active and inactive calls. Calls come from the whole dose curve; as a rule, active = well fitted activation curve with a large enough effect in the repeat runs; inconclusive = weak or mixed curves; inactive = flat fitted curve, though single readings scatter.
# Experiment: Caspase-3/7 induction in HepG2 cells by small molecules, qHTS assay (AID 1346978); note: nearly all actives have a fitted effect of over 15% in size
# Settings: HepG2 caspase-3/7 activation, Caspase-Glo luminescence, 17 h; series mostly up to 92.4 µM
# Description: National Center for Advancing Translational Sciences [NCATS] NIH Chemical Genomics Center [NCGC] U.S. Environmental Protection Agency [EPA] National Institutes of Environmental Health Sciences [NIEHS] National Toxicology Program [NTP] Assay overview: Apoptosis is a process of programmed cell death and plays a central role in the development of multicellular organisms. It is a highly regulated process and induces cell death by activating caspases, which are the members of cysteine aspartic acid-specific protease (caspase) family. Caspases involved in apoptosis are classified by their mechanism of action as initiator caspases (caspase-2, -8, -9 and -10) and executioner caspases (caspase-3, -6, and -7). Inhibition of apoptosis results in number of cancers, autoimmune diseases, inflammatory diseases and viral infection. To identify small molecule compounds that induce apoptosis, a homogeneous, luminescent Caspase-Glo 3/7 assay was used. Wild type HepG2 cells were used to screen Tox21 libraries for identifying caspase-3/7 activity inducers.
# Assay Protocol Summary: HepG2 cells were dispensed at 2,000 per well in 5uL of culture medium into white solid bottom 1536-well plates (Corning Life Sciences, Corning, NY) using a Multidrop Combi (Thermo Scientific, Waltham, MA) dispenser. The assay plates were incubated at 37 C and 5% CO2 for 5hr, and then 23nL of compounds dissolved in DMSO and positive control were transferred using a Pintool station (Wako, San Diego, CA). The assay plates were incubated at 37C and 5% CO2 for 17hr. For caspase-3/7 activity read, 4uL of Caspase-Glo 3/7 reagent (Promega Corporation, Madison, WI) was added to each well of the assay plates using Flying Reagent Dispenser (FRD, Aurora Discovery, San Diego, CA) and incubated the assay plates at room temperature for 30min. The luminescence signal was quantified using a ViewLux plate reader (Perkin Elmer, Shelton, CT).
SMILES,Potency,caspase activation
C=CCCC=C,inactive,–
CN1CCN(C2=Nc3cc(F)ccc3Cc3ccccc32)CC1,inactive,–
CCCS(=O)c1ccc2nc(NC(=O)OC)[nH]c2c1 (stereo not given),inactive,–
CN1CCN(N)CC1,inactive,–
CCCCNC(=S)NCCCC,inactive,–
Cc1ncc(CO)c(CN)c1O,inactive,–
CC(C)CC(=O)OCc1ccccc1,inactive,–
CC(=O)Nc1ccc(C)c(Cl)c1,inactive,–
O=C(Cl)c1cccc([N+](=O)[O-])c1,inactive,–
CCCCC(=O)O[C@]1(C(=O)CO)[C@H](C)C[C@H]2[C@@H]3CCC4=CC(=O)C=C[C@]4(C)[C@@]3(F)[C@@H](O)C[C@@]21C,inactive,–
CC(C)=CCCC(C)CCOC=O (stereo not given),inactive,–
CCCCCCCCc1ccc(S(=O)(=O)O)cc1,inactive,–
CC(C)NC[C@@H](O)COc1cccc2ccccc12,inactive,–
CN(C)C(=O)NC1(c2ccccc2)CCN(CCC[C@]2(c3ccc(Cl)c(Cl)c3)CCCN(C(=O)c3ccccc3)C2)CC1,–,1.95% [at 19 µM]
CC/C=C\CCOC(=O)CCCCC,inactive,–
CCCCN1C[C@H](O)[C@@H](O)[C@H](O)[C@H]1CO,inactive,–
COC(=O)C(C)O (stereo not given),inactive,–
CCCCNc1cc(C(=O)O)cc(S(N)(=O)=O)c1Oc1ccccc1,inactive,–
CCCOc1ccc2c(c1)CC[C@@H]1[C@@H]2CC[C@]2(C)C(OC)CC[C@@H]12 (stereo not given in full),inactive,–
CS(=O)(=O)c1ccc([C@@H](O)[C@@H](CF)NC(=O)C(Cl)Cl)cc1,inactive,–

SMILES,Potency,caspase activation
CCN(O)CC,inactive,–
CC(=O)O[C@H]1CC[C@@]2(C)C(=CC[C@@H]3[C@@H]2CC[C@]2(C)C(C(C)=O)=CC[C@@H]32)C1,inactive,–
C=Cc1ccccc1,inactive,–
NCCCN1CCN(CCCN)CC1,inactive,–
CCCC1CCC(=O)O1 (stereo not given),inactive,–
O=C1CCCCC1C1CCCCC1 (stereo not given),inactive,–
COc1ccc2nc(NC(=O)Nc3ccccc3)sc2c1,inactive,–
CC(=O)OC(C)OC(C)=O,inactive,–
CCCc1c2oc(C(=O)O)cc(=O)c2cc2c(=O)cc(C(=O)O)n(CC)c12,inactive,–
CC(C)c1ccccc1,inactive,–
FC(F)(F)c1ccccc1,inactive,–
O=C(CCCl)NCc1ccccc1,inactive,–
O=C(O)C(=O)Cc1c[nH]c2ccccc12,inactive,–
CCN(CCCc1ccccc1)CCCc1ccccc1,inactive,–
Cc1c(-c2ccccc2)oc2c(C(=O)OCCN3CCCCC3)cccc2c1=O,inactive,–
CCOc1ccc(NC(N)=O)cc1,inactive,–
COC(=O)N[C@H](C(=O)N[C@@H](Cc1ccccc1)[C@@H](O)CN(Cc1ccc(-c2ccccn2)cc1)NC(=O)[C@@H](NC(=O)OC)C(C)(C)C)C(C)(C)C,inactive,–
Cc1ccccc1C(=O)Nc1ccc(C(=O)N2CCCC(O)c3cc(Cl)ccc32)c(C)c1 (stereo not given),inactive,–
Cc1c(C(=O)NCCO)[n+](=O)c2ccccc2n1[O-],inactive,–
CCOC(=O)CS,inactive,–
